Screening data: PubChem BioAssay, National Center for Advancing Translational Sciences (NCATS)
IMPase cell inh – membrane-permeable compound that blocks inositol monophosphatase; P97697; CHO-M1 cells, IP1 accumulation, HTRF TR-FRET ratio; inhibition (IP1 accumulation), % at 46.1 µM; 120,000 tested, under 10 active; AID 901; active = well fitted curve in the direction sought with a large enough effect in the signal ratio, not every such curve was filed as active; inconclusive = small, poorly fitted or top-dose-only effect, or a change in a side signal; inactive = no such curve, though single readings can be large or run the other way; the % refers to the signal ratio;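 note: cells stimulated with carbachol in lithium chloride buffer; plate controls were DMSO basal wells for no effect and reference inhibitor wells for full effect; higher means more IMPase inhibition seen as more IP1 and lower FRET ratio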
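Elevated IP1 in lysates lowers TR-FRET signal (665/620 ratio and 620 channel reported). Cells were CHO-M1, given carbachol (50 uM as added) plus 50mM LiCl, pH 7.4, 30 min, 37C; compounds titrated up to 46 uM; AC50 by Hill equation.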
IMPase Li inh – cell-permeable IMPase inhibitors with lithium potentiation; Potency, µM (highest dose often 59.4 µM), without a hit: top-dose activity, negative = IMPase inhibition, usual class: inhibitors; CHO-M1 cells, IP1 TR-FRET (IP-One), carbachol + lithium; 210,000 compounds, 0.35% hits; active = well fitted inhibition curve with a large enough effect; inconclusive = small, poorly fitted or top-dose-only effect; inactive = no such curve, though single readings can be large or run the other way;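 note: IP1 builds up when IMPase is blocked and the TR-FRET signal falls; potency is the fitted concentration of half-maximal effect; plate controls were basal vehicle for no effect and high inhibitor control for full effect; nearly all actives have a fitted effect of over 50% in size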
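CHO cells stably expressing M1 receptor (2000/well, cultured 16–30 h) treated 30 min at 37C with compound plus low lithium. Cytosolic IP1 by TR-FRET (665/620 ratio and 620 channel) after 10 min lysis; AC50 by Hill fit.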
PNC inhibitor – blocks assembly of the perinucleolar compartment. AID 2417. 140,000 compounds, 3.1% hits. PC3M PTB-GFP, PNC prevalence imaging, 16 h; hits give low values. activity change (PNC), negative = inhibition, % at 10 µM;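 active = readout at or below -70, meaning at least 70% loss of cells showing the perinucleolar compartment, a nuclear body marking cancer cells; inconclusive = readout between -30 and a set limit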;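 note: plate controls were DMSO wells for no effect and camptothecin positive control wells for full effect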
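Compounds are pinned in duplicate onto adhered PC3M cells stably expressing GFP-tagged PTB and incubated 16 h at 37 C. Cells are then fixed, nuclei stained with Hoechst, and PNC-positive cells counted.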
HPGD inh – blocks human HPGD enzyme activity. Potency, µM, for the others: at the top dose activity change, negative = inhibition, usual class: inhibitors. purified HPGD, NADH fluorescence kinetic, PGE2 substrate. 150,000 compounds, 4.3% hits. AID 894. P15428; note: potency is the fitted concentration of half-maximal effect
Target sequence (P15428 whole entry, looked up): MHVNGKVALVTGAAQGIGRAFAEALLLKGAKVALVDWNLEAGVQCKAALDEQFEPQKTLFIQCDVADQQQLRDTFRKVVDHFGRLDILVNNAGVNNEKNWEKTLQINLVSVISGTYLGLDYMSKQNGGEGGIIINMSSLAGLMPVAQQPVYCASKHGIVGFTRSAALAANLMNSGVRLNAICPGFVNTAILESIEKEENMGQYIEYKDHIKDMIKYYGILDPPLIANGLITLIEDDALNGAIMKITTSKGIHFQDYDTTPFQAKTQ
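20 nM HPGD preincubated 15 min at room temperature with compound in 50 mM Tris-HCl pH 8, 0.01% Tween 20. Started with 1 mM NAD+ and 30 uM prostaglandin E2; NADH fluorescence (360/450 nm) read 5 times over 30-s intervals, last minus first.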
ALDH1A1 inh – blocks purified human ALDH1A1 activity. Purified ALDH1A1, NADH fluorescence, propionaldehyde substrate. 220,000 compounds, 7.3% hits. Potency, µM (series often up to 75.3 µM), without a hit: at the highest dose activity, negative = inhibition, actives largely listed as inhibitors. P00352. AID 1030;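 note: potency is the fitted concentration of half-maximal effect; plate controls were no enzyme wells and a reference inhibitor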
Target sequence (P00352 whole entry, looked up): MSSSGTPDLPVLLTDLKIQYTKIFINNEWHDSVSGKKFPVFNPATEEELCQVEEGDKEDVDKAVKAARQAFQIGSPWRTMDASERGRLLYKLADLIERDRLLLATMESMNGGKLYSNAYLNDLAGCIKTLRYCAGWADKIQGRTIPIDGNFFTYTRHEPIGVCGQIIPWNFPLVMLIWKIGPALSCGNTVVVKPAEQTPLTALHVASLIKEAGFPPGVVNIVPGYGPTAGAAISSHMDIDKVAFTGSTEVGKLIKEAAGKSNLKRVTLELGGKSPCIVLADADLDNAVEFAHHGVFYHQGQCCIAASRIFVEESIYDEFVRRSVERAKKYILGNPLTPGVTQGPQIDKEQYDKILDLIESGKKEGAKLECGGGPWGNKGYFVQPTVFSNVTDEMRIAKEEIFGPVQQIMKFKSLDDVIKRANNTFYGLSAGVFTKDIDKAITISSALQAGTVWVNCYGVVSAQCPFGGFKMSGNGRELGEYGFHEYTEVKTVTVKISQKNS
* = called active by the depositor; [ ] = another dose, or the depositor's remark. Most compounds without a hit are left out; they make up all but 11% or so of the library. Unless noted, calls come from the whole dose curve; as a rule, active = well fitted inhibition curve with a large enough effect (not every such curve was filed as active); inconclusive = small, poorly fitted or top-dose-only effect, or another doubt; inactive = no such curve, though single readings can be large or run the other way. Unless noted, % is set by controls: 0 for no effect and ±100 for the full control effect.

How did CCOC(=O)c1ccc(NC(=O)C(CC)Sc2nnc3c4ccccc4n(C)c3n2)cc1 (configuration not stated) do in these assays?
IMPase cell inh: 1

How did CC1CCN(c2ccc(/C=N/n3nnnc3N)cc2[N+](=O)[O-])CC1 do in these assays?
IMPase cell inh: -4; IMPase Li inh: 2%[38.3 µM]; PNC inhibitor: inconclusive; HPGD inh: -1%; ALDH1A1 inh: inconclusive

What do the screens show for `O=C(NC(=S)N(CC1CCC1)CC1CCCO1)c1cccc([N+](=O)[O-])c1` (configuration not stated)?
IMPase Li inh: 6%; ALDH1A1 inh: inconclusive

How did Cc1cccc(NC(=O)CSc2nnc(-c3ccco3)c(-c3ccco3)n2)c1 do in these assays?
IMPase Li inh: 9%; ALDH1A1 inh: 7.9µM*

Results for CNc1oc(Cc2ccccc2)nc1S(=O)(=O)c1ccccc1 ?
IMPase cell inh: 8; IMPase Li inh: 18%[38.3 µM]; PNC inhibitor: -13; HPGD inh: -3%; ALDH1A1 inh: 25µM*

How did COc1c(OC2OC(C(=O)O)C(O)C(O)C2O)cc(O)c2c(=O)cc(-c3ccccc3)oc12 (configuration not stated) do in these assays?
IMPase Li inh: -8%; PNC inhibitor: inconclusive; HPGD inh: inconclusive; ALDH1A1 inh: inconclusive

What do the screens show for `CCc1ccc2c(O)c3c(cc2c1C(=O)OC)C(=O)c1c(O)ccc(O)c1C3=O`?
IMPase Li inh: 23%; HPGD inh: inconclusive; ALDH1A1 inh: 5%

Results for O=C(COc1ncnc2c(Cl)cc(Cl)cc12)N1CCCCC1 ?
IMPase cell inh: -5; IMPase Li inh: -7%[38.3 µM]; PNC inhibitor: 12; HPGD inh: -6%; ALDH1A1 inh: -6%

Results for O=c1c2ccccc2c(-c2ccc(O)cc2)nn1-c1cccc(C(F)(F)F)c1 ?
IMPase cell inh: 10; IMPase Li inh: 6%; PNC inhibitor: -85*; HPGD inh: -10%; ALDH1A1 inh: 3%

Results for CCNc1ncc2nc(-c3ccccc3)c(=O)n(CCOC)c2n1 ?
IMPase Li inh: -4%; ALDH1A1 inh: inconclusive

How did COc1ccc(NC(=O)/C(=C\c2ccc(OS(=O)(=O)c3ccc(C)cc3)cc2)NC(=O)c2ccccc2)cc1 do in these assays?
IMPase cell inh: 5; IMPase Li inh: 2%[38.3 µM]; PNC inhibitor: 9; HPGD inh: -15%; ALDH1A1 inh: 1µM*

Results for c1csc(CNCCCN2CCOCC2)c1 ?
IMPase cell inh: 4; IMPase Li inh: 5%[38.3 µM]; PNC inhibitor: 1; HPGD inh: -8%; ALDH1A1 inh: 9%

How did Cc1ccc(SCCNS(=O)(=O)c2ccc3c(c2)OCCO3)cc1 do in these assays?
IMPase cell inh: 0; IMPase Li inh: 23%; PNC inhibitor: 120; HPGD inh: -10%; ALDH1A1 inh: 1.4µM*

How did CCOc1ccccc1C1CC(=O)Nc2cc(OC)c(OC)c(OC)c21 (configuration not stated) do in these assays?
IMPase cell inh: 3; IMPase Li inh: -10%[38.3 µM]; PNC inhibitor: 38; HPGD inh: -18%; ALDH1A1 inh: inconclusive

How did COc1ccccc1/C=C1\SC(=S)N(N2C(=O)CCCC2=O)C1=O do in these assays?
IMPase Li inh: 12%; ALDH1A1 inh: 25µM*

What do the screens show for `O=C(O)c1nn(-c2ccccc2)ccc1=O`?
IMPase cell inh: 4; IMPase Li inh: -1%[38.3 µM]; PNC inhibitor: -2; HPGD inh: -13%; ALDH1A1 inh: -4%

Results for CCOc1ccc2cc(C#N)c(SCC(=O)NC(C)CC)nc2c1 (configuration not stated) ?
IMPase cell inh: inconclusive; IMPase Li inh: 3.5µM*; PNC inhibitor: -27; HPGD inh: -23%; ALDH1A1 inh: 7%

What do the screens show for `CC(=O)Nc1ccc(C2=NN(C)C(=NCc3ccccc3)SC2)cc1`?
IMPase Li inh: 35%; ALDH1A1 inh: 2.8µM*

Results for Cc1ccc(/C=C2\CCC3=C2OC(N)=C(C#N)C3c2ccc(C)cc2)cc1 (configuration not stated) ?
IMPase cell inh: -8; IMPase Li inh: -5%[38.3 µM]; PNC inhibitor: inconclusive; HPGD inh: -24%; ALDH1A1 inh: inconclusive

What do the screens show for `COC(=O)[C@H](CCSC)NC(=O)Nc1ccc(C(C)=O)cc1`?
IMPase cell inh: 4; IMPase Li inh: -6%[38.3 µM]; PNC inhibitor: inconclusive; HPGD inh: -7%; ALDH1A1 inh: 0%

What do the screens show for `COc1cc(C(=S)N2CCCCC2)ccc1O`?
IMPase cell inh: -9; IMPase Li inh: 29%[38.3 µM]; PNC inhibitor: -1; HPGD inh: -16%; ALDH1A1 inh: inconclusive

Results for Cc1nc(NS(=O)(=O)c2ccc(Br)cc2)c2c3c(sc2n1)CCC3 ?
IMPase cell inh: -1; IMPase Li inh: 0%[38.3 µM]; PNC inhibitor: -2; HPGD inh: -9%; ALDH1A1 inh: 13µM*

How did C[C@H]1[C@H](O)[C@@H](C)C=CC=CC=CC=CC=CC=CC=C[C@H](O[C@@H]2O[C@@H](C)[C@H](O)[C@@H](N)[C@@H]2O)C[C@@H]2O[C@](O)(C[C@@H](O)C[C@@H](O)[C@@H](O)CC[C@@H](O)C[C@@H](O)CC(=O)O[C@H]1C)C[C@H](O)[C@H]2C(=O)O do in these assays?
IMPase Li inh: -11%; HPGD inh: -2%; ALDH1A1 inh: -18%[13.5 µM]

What do the screens show for `Cc1ccccc1C(=O)N1CCC(C(=O)N2CCN(S(=O)(=O)c3ccccc3F)CC2)CC1`?
IMPase Li inh: 0%; ALDH1A1 inh: inconclusive

How did COc1ccc(NC(=S)NC(=O)c2csnn2)cc1 do in these assays?
IMPase Li inh: 0%; ALDH1A1 inh: 1%

Results for O=C(CCl)c1ccc(Cc2ncc(C(F)(F)F)cc2Cl)s1 ?
IMPase cell inh: -5; IMPase Li inh: 3%[38.3 µM]; PNC inhibitor: -19; HPGD inh: -22%; ALDH1A1 inh: 0.71µM*

Results for COc1ccc(C(=O)N[C@H](C(=O)Nc2ccc(OC)nc2)C(C)C)cc1 ?
IMPase cell inh: 1; IMPase Li inh: 9%[38.3 µM]; PNC inhibitor: -112*; HPGD inh: -10%; ALDH1A1 inh: 3%

Results for Cc1cc2c(N)cccc2nn1 ?
IMPase cell inh: inconclusive; IMPase Li inh: 82%[38.3 µM]; PNC inhibitor: 27; HPGD inh: -23%; ALDH1A1 inh: 4µM*

What do the screens show for `COc1ccccc1NS(=O)(=O)c1cc(NC(=O)c2cccs2)ccc1N1CCCC1`?
IMPase Li inh: 3%; PNC inhibitor: 24; HPGD inh: 8.9µM*; ALDH1A1 inh: 13µM*

Results for [O-]/C(=C(\C(=S)NCCN1CCOCC1)[n+]1ccccc1)c1ccc(Cl)s1 ?
IMPase Li inh: 11%; ALDH1A1 inh: 10µM*

How did O=S(=O)(c1ccccc1)N1CCC2(CCCN(Cc3ccncc3)C2)CC1 do in these assays?
IMPase Li inh: 21%; HPGD inh: -7%; ALDH1A1 inh: inconclusive

Results for CCOC(=O)COc1ccc(Br)cc1/C=C\c1[nH]c(=O)[nH]c(=O)c1[N+](=O)[O-] ?
IMPase Li inh: 4%; PNC inhibitor: -16; HPGD inh: 16µM*; ALDH1A1 inh: inconclusive

How did Nc1cc(N2CCCCC2)c(Cl)cc1[N+](=O)[O-] do in these assays?
IMPase cell inh: 1; IMPase Li inh: 11%; PNC inhibitor: inconclusive; HPGD inh: -8%; ALDH1A1 inh: 12%
